About 27,000 (9.3%) of roughly 290,000 compounds were called active. For the sample, actives were picked, then their nearest neighbours and some compounds at random. A number with no mark means an inactive call. Rule as the data show it: active = inhibition mostly above about 28% (no sharp cut-off); inactive = mostly below about 43%.
Experiment: A qHTS for Small Molecule Inhibitors of Shiga Toxin; also: 0% is about no effect
Details: Vero cells, Shiga toxin protein synthesis inhibition reporter; at 38.7 µM, hits give high values

With c1ccc2c(CSCc3nc4ccccc4[nH]3)cccc2c1 as the molecule, how does the inhibition read?
Its inhibition is 42.3%.

For CC(C)C[C@H](NC(=O)N1CC(=O)Nc2ccccc21)C(=O)N[C@H](Cc1ccccc1)C(=O)O, which inhibition is on record?
The inhibition was -3.7%.

Which inhibition does the source give for COc1cccc(NC(=S)N(Cc2ccc(C)cc2)Cc2ccccn2)c1 here?
Its inhibition is -9.99%.

For Cc1cc(C(=O)N/N=C/c2ccccc2[N+](=O)[O-])c(C)o1, which inhibition is on record?
The inhibition was 72.5% (active).

Which inhibition does the source give for COc1ccc(C[C@H](C(=O)O)N2C(=O)c3ccc(C(=O)O)cc3C2=O)cc1 here?
Its inhibition is 2.25%.

Which inhibition does the source give for COC(=O)c1ccc(C(NC(=O)OCc2ccccc2)/C(C)=C/[C@@H](C)C(=O)NCc2ccc(OC)c(OC)c2)cc1 (stereo partly specified) here?
The inhibition was -13.4%.

For CCN(CC)c1ccc2oc(=O)c(C)nc2c1, which inhibition is on record?
The inhibition was 22% (active).

With Cc1ccc(CNC(=O)Cn2cnc(S(=O)(=O)N3CCCCC3)c2)o1 as the molecule, how does the inhibition read?
Its inhibition is 0.422%.

With O=C(Nc1ccccc1F)c1ccccc1-c1ccccc1 as the molecule, how does the inhibition read?
The inhibition was 7.36%.

With COc1ccc(S(=O)(=O)/N=C2\C=C(NS(=O)(=O)c3ccccc3)C(=O)c3ccccc32)cc1 as the molecule, how does the inhibition read?
Its inhibition is 61.3% (active).

With O=C(Nc1ccc(N2CCOCC2)nc1)c1c(F)cccc1F as the molecule, how does the inhibition read?
The inhibition was 55.5% (active).

For CCN(CC)S(=O)(=O)c1ccc(C)c(NC(=O)COc2ccc(Br)cc2Cl)c1, which inhibition is on record?
Its inhibition is -7.98%.

With CC(C)(C)c1ccccc1NC(=O)CN1C(=O)NC2(CCCC2)C1=O as the molecule, how does the inhibition read?
The inhibition was -11.9%.

For O=C(N/N=C/c1c(O)n(C2CC2)c(=S)[nH]c1=O)c1ccccc1Cl, which inhibition is on record?
The inhibition was 30.7%.

For Nc1nc(NC(=O)/C=C/c2ccccc2)nn1-c1ccccc1, which inhibition is on record?
Its inhibition is 27%.

Which inhibition does the source give for COc1ccc2oc(=O)cc(-c3cc4ccccc4o3)c2c1 here?
Its inhibition is -7.01%.

Which inhibition does the source give for O=C(Nc1ncc2c(n1)CC(c1ccco1)CC2=O)c1ccc(Cl)cc1 (stereo unspecified) here?
The inhibition was 1.6%.

For Cc1cccc(-n2c(C)cc(/C=N/NC(N)=S)c2C)c1, which inhibition is on record?
The inhibition was -4.48%.

For O=C(CSc1n[nH]c(=O)n1-c1ccccc1)Nc1ccccc1C(F)(F)F, which inhibition is on record?
Its inhibition is -2.01%.

Which inhibition does the source give for Cc1nonc1NC(=O)c1oc2ccccc2c1C here?
The inhibition was 85.7% (active).

With Cc1nc(Nc2ccc3c(c2)OCCO3)c2nnn(Cc3ccccc3Cl)c2n1 as the molecule, how does the inhibition read?
Its inhibition is 153% (active).

Which inhibition does the source give for COc1ccccc1C(=O)Nn1cnnc1 here?
The inhibition was -6.2%.

For O=C(N/N=C/c1c[nH]c2ccccc12)c1cc2ccccc2o1, which inhibition is on record?
The inhibition was 51.6% (active).

For CCOc1ccc(NC(=O)CN2CCN(CC(=O)Nc3ccc(OC)cc3)CC2)cc1, which inhibition is on record?
The inhibition was -3.78%.

Which inhibition does the source give for COc1ccccc1Oc1ccc(N/C=C2/CCCC2=O)cc1 here?
Its inhibition is 33.6%.

For O=C(Cc1cccs1)Nc1nnc(C2CC2)s1, which inhibition is on record?
Its inhibition is 18.3%.

Which inhibition does the source give for CC(C)(C)c1ccc(C(=O)NNC(=O)Cc2ccccc2)cc1 here?
The inhibition was 76.6% (active).

For COc1cccc(/C=C2\C=C(c3ccc(C)cc3)OC2=O)c1OC(C)=O, which inhibition is on record?
The inhibition was 11.6%.

For NC(=O)C1CCN(C(=O)CC2C(=O)NCCN2Cc2cccc(Oc3ccccc3)c2)CC1 (stereo unspecified), which inhibition is on record?
Its inhibition is -10.2%.

With CN(Cc1ccccc1)C(=O)C1CCCN(c2ncnc3c2nc2n3CCCCC2)C1 (stereo unspecified) as the molecule, how does the inhibition read?
Its inhibition is 21.9%.

With COc1cc(OC)cc(C(=O)N[C@H](C(=O)Nc2nc3ccccc3[nH]2)C(C)C)c1 as the molecule, how does the inhibition read?
The inhibition was -3.89%.

For O=C(CN1CCN(c2ccc(Cl)cc2)CC1)N1CCCC1, which inhibition is on record?
Its inhibition is -2.98%.

With Cc1c(Cl)cccc1NC(=O)CCC(=O)N/N=C/c1ccco1 as the molecule, how does the inhibition read?
Its inhibition is 4.7%.

Which inhibition does the source give for Cc1nnc(SCc2nc3ccccc3nc2C)s1 here?
Its inhibition is -8.09%.

For Cc1ccccc1C(=O)Nc1ccc(N2CCCCCC2)cc1, which inhibition is on record?
Its inhibition is 36.6%.

Which inhibition does the source give for CCOc1ccc(N(C)S(=O)(=O)c2cnc[nH]2)cc1 here?
The inhibition was 10.4%.

For Cc1cccc(NC(=O)NC2(C)CCS(=O)(=O)C2)c1 (stereo unspecified), which inhibition is on record?
The inhibition was 11.8%.

With COCCn1c(SCC(=O)Nc2nc(C)cs2)nnc1C(C)C as the molecule, how does the inhibition read?
Its inhibition is -5.99%.

With COC(=O)[C@@H](NC(=O)Nc1cc(Cl)ccc1C)C(C)C as the molecule, how does the inhibition read?
The inhibition was 8.66%.

For COc1ccc(/C=C2\SC(=O)N(CCC(=O)NCCCn3ccnc3)C2=O)cc1, which inhibition is on record?
The inhibition was 65.3% (active).

For CCCC(=O)Nc1ccc2c(c1)nc(CCNC(=O)c1ccco1)n2C, which inhibition is on record?
The inhibition was -1.85%.

With Cn1nc(-c2ccccc2)c(-c2nc(-c3ccc(Cl)cc3)no2)c1Cl as the molecule, how does the inhibition read?
The inhibition was -16%.

With NC(=O)C1CCN(C(=O)c2ccc3c(=O)n(Cc4cccc(Br)c4)c(=S)[nH]c3c2)CC1 as the molecule, how does the inhibition read?
The inhibition was 0.712%.

Which inhibition does the source give for Cc1cc(NC(=O)CSc2nc3c(cc2C#N)CCCCC3)no1 here?
Its inhibition is 78.8% (active).

Which inhibition does the source give for Cc1ccc(NC(=S)N/N=C2/CCCc3c(C)cc(C)cc32)cc1 here?
Its inhibition is -4.99%.

With O=C(c1ccc(Cl)c(S(=O)(=O)N2CCCCC2)c1)N1CCCCCC1 as the molecule, how does the inhibition read?
The inhibition was -21.7%.

Which inhibition does the source give for Cc1ccc(S(=O)(=O)N[C@@H](Cc2ccccc2)C(=O)N2CCC(C(=O)N[C@H](C(=O)O)C(C)O)CC2)cc1 (stereo partly specified) here?
The inhibition was -8.35%.

With COc1ccc(NS(=O)(=O)c2cc(NC(=O)C3CCCCC3)ccc2N2CCOCC2)cc1 as the molecule, how does the inhibition read?
Its inhibition is -4.94%.

With Cc1nn(CC(=O)NCC2CCCO2)c(=O)c2cc3ccccc3n12 (stereo unspecified) as the molecule, how does the inhibition read?
The inhibition was 1.03%.

For CC(=O)Nc1c2c(nn1-c1cccc(C)c1)CSC2, which inhibition is on record?
Its inhibition is -5.43%.

With O=C(COC(=O)c1ccc(Oc2ccccc2)cc1)Nc1nnc(-c2ccccc2)o1 as the molecule, how does the inhibition read?
Its inhibition is 6.93%.

For CN1C(=O)/C(=C\c2cc(Br)cs2)c2ccccc21, which inhibition is on record?
Its inhibition is 76.4% (active).

With O=Cc1ccc(Oc2cccc(C(F)(F)F)c2)nc1 as the molecule, how does the inhibition read?
The inhibition was 12.2%.

For CCOc1ccc2c(c1)C(c1ccc(C)cc1)=NNC(c1ccc(C)cc1)=N2, which inhibition is on record?
Its inhibition is 85.1% (active).

With COc1cccc(C(=O)c2cc3ccc(O)cc3oc2=O)c1 as the molecule, how does the inhibition read?
Its inhibition is 21.7%.

With CC(=O)Nc1ccc(NC(=O)[C@@H](NC(=O)c2cccc(C)c2)C(C)C)cc1 as the molecule, how does the inhibition read?
Its inhibition is -2.98%.

For COC(=O)c1c(C)[nH]c(C(=O)/C=C/c2ccc(Cl)cc2)c1C, which inhibition is on record?
Its inhibition is 54.7% (active).

Which inhibition does the source give for Cc1cccc(C(=O)NC(=S)N(C)C2CCCCC2)c1 here?
Its inhibition is 117% (active).

With Cc1cc(C(=O)NCCc2ccc(Cl)cc2)c(C)o1 as the molecule, how does the inhibition read?
Its inhibition is 87.4% (active).

Which inhibition does the source give for O=C(NNS(=O)(=O)c1ccc(F)cc1)c1ccc([N+](=O)[O-])cc1Cl here?
The inhibition was 30.1%.

With O=C(N/N=C/c1coc2ccccc2c1=O)c1cc2ccccc2o1 as the molecule, how does the inhibition read?
Its inhibition is -15.3%.

With CCCOc1ccc(-c2c(C(=O)N/N=C/c3ccco3)nnn2-c2nonc2N)cc1 as the molecule, how does the inhibition read?
The inhibition was -3.97%.

Which inhibition does the source give for CC(=O)N1CCCc2cc(S(=O)(=O)N3CCCC(C(=O)N4CCN(c5cccc(Cl)c5)CC4)C3)ccc21 (stereo unspecified) here?
The inhibition was -12.3%.

With CCCCOP(=O)(c1ccc(N(C)C)cc1)C(O)c1cc(OC)ccc1OC (stereo unspecified) as the molecule, how does the inhibition read?
Its inhibition is -2.17%.

For Cc1cccc(N2CCN(C(=O)c3cccc(S(=O)(=O)N4CCc5ccccc5C4)c3)CC2C)c1 (stereo unspecified), which inhibition is on record?
The inhibition was -8.81%.

Which inhibition does the source give for CSc1c(SCc2ccccc2)cnn(Cc2ccccc2)c1=O here?
The inhibition was 10.6%.

With O=C1NN(c2ccccc2)C(=O)/C1=C/c1ccc(-c2cccc(C(=O)O)c2)o1 as the molecule, how does the inhibition read?
The inhibition was 18.2%.

For COc1ccc(NC(=S)N2N=CCC2c2ccccc2)cc1 (stereo unspecified), which inhibition is on record?
Its inhibition is 88.7% (active).

With CC(C)(C)NC(=O)NC(=O)COC(=O)Cc1ccc(Cl)cc1Cl as the molecule, how does the inhibition read?
The inhibition was 16.6%.

Which inhibition does the source give for O=C(c1ccc(C(F)(F)F)cc1)C1CCCN(C(=O)c2csnn2)C1 (stereo unspecified) here?
Its inhibition is -1.35%.

For COc1ccc(/C=N/OCc2ccccc2C#N)c(OC)c1, which inhibition is on record?
The inhibition was 70.8% (active).

For Cc1cccc(NC(=O)CCn2c(=O)oc3ccccc32)c1, which inhibition is on record?
The inhibition was 63.6%.

For CC(C)NC(=S)NN=C1CCCCCCCCCCC1, which inhibition is on record?
Its inhibition is 4.86%.

For CCS(=O)(=O)N1Cc2ccccc2CC1C(=O)Nc1nc2ccc(F)cc2s1 (stereo unspecified), which inhibition is on record?
The inhibition was 99.4% (active).

With O=C(O)C1CCCCC1C(=O)N1CCN(S(=O)(=O)c2ccc(F)cc2)CC1 (stereo unspecified) as the molecule, how does the inhibition read?
Its inhibition is -21.1%.

For COc1ccc(-n2nc3c(N4CCC(C(=O)NCc5ccccc5)CC4)nnc(C)c3c2C)cc1, which inhibition is on record?
The inhibition was -7%.

For CC(C)NC(=O)C(=O)N/N=C/c1ccco1, which inhibition is on record?
The inhibition was -4.96%.

For O=C(CN1C(=O)NC2(CCCCC2)C1=O)NCCc1c[nH]c2ccccc12, which inhibition is on record?
Its inhibition is -14%.

With Cc1ccc(NC(=O)Nc2nnc(-c3ccncc3)s2)cc1 as the molecule, how does the inhibition read?
The inhibition was -16.3%.

Which inhibition does the source give for COc1cc2c(C(=O)N(C)c3cc(Cl)ccc3OC)cn(C)c(=O)c2cc1OC here?
The inhibition was -4.23%.

For CN(c1ccccc1)S(=O)(=O)c1ccc(NC(=O)COc2ccccc2)cc1, which inhibition is on record?
The inhibition was -5.47%.

With CCOc1ccc(CCNC(=O)CCc2nnc3ccc(N4CCCC4)nn23)cc1OCC as the molecule, how does the inhibition read?
Its inhibition is -2.23%.

Which inhibition does the source give for Cc1cc(NS(=O)(=O)c2ccc(NC(=O)C(C)Oc3cccc(C)c3C)cc2)nc(C)n1 (stereo unspecified) here?
The inhibition was 1.79%.

For CCCCc1nc(SCC(=O)Nc2nnc(C(C)C)s2)n[nH]1, which inhibition is on record?
Its inhibition is 24%.

For O=C(COc1cccc(Cl)c1)NCc1ccccc1, which inhibition is on record?
Its inhibition is 15%.

For CC1=NN(c2ccccc2)C(=O)C1C(=O)c1ccc([N+](=O)[O-])cc1 (stereo unspecified), which inhibition is on record?
Its inhibition is 27.4%.

Which inhibition does the source give for CC(=O)c1ccc2c(ccc3ccccc32)c1 here?
Its inhibition is 50.4% (active).

With CCOC(=O)C1CCN(C(=O)CN2C(=O)c3cccnc3Oc3ccc(C)cc32)CC1 as the molecule, how does the inhibition read?
Its inhibition is -9.03%.

Which inhibition does the source give for CC(=O)Oc1ccc(NC(=O)CCC2CCCCC2)c(C(=O)O)c1 here?
The inhibition was 9.77%.

With C=CCNC(=O)COc1coc(CN2CCN(Cc3ccccc3)CC2)cc1=O as the molecule, how does the inhibition read?
The inhibition was -1.93%.

With COc1cc(/C=C(\C#N)c2nc3c(s2)CC(C)CC3)ccc1O (stereo unspecified) as the molecule, how does the inhibition read?
The inhibition was 62.8% (active).

With O=C1CCC(C(=O)N2CCC(O)(c3ccccc3)CC2)CN1CCc1ccccc1 (stereo unspecified) as the molecule, how does the inhibition read?
The inhibition was -9.01%.

For CCOC(=O)c1ccccc1NC(=O)CSc1nc2ccccc2c(=O)[nH]1, which inhibition is on record?
Its inhibition is -5.65%.

With Cc1ccc(S(=O)(=O)NCCC(=O)Nc2cccc(S(N)(=O)=O)c2)cc1C as the molecule, how does the inhibition read?
The inhibition was 3.14%.

For CC(C)Oc1ccc(/C=N/NC(=O)c2nnn(-c3nonc3N)c2CN(C)C2CCCCC2)cc1, which inhibition is on record?
Its inhibition is -5.14%.

Which inhibition does the source give for Fc1ccc(COc2cccc(-c3n[nH]c(=S)o3)c2)cc1 here?
Its inhibition is 2.21%.

Reference: PubChem BioAssay AID2315 (National Center for Advancing Translational Sciences (NCATS), 2010)
